Compound activity from PubChem.
Choline anaer gr = blocks anaerobic gram-negative growth on choline; calls only; 0.2% of 55,000 active; Gram-negative bacterium anaerobic choline minimal medium, absorbance growth; active compounds read low; call rule not given here
Each line names hits and unclear results; the compound was inactive in the other large screens; ! = repeats disagree. The full list was thinned out, with hits kept by preference.

O=C(CN1C(=O)C2CCCCN2c2ccc(C(=O)N3CCCCC3)cc21)NC1CCN(Cc2ccccc2)CC1 (stereo unspecified)	none
COc1ccc(C(=O)NC(=NCc2ccncc2)Nc2ccccc2)cc1OC	none
CCCCC/C=C\CC1OC1C/C=C\C/C=C\CCCC(=O)O (stereo unspecified)	none
CCc1ccc(NC(=O)N(CC)c2nc(-c3ccc(Br)cc3)cs2)cc1	none
COc1cccc(CNCc2c(C(=O)O)c(C)n(-c3ccc(C)cc3)c2C)c1	none
Cc1ccc(C)c(N2CCN(C(=O)CN3C(=O)CCn4nc(-c5cn(C)c6ccccc56)cc43)CC2)c1	none
O=C(CCC(=O)N1CC=C(c2c[nH]c3ccccc23)CC1)NCc1cccc(Cl)c1	Choline anaer gr active
CC1=C(C(=O)Nc2ccc(Cl)cc2)C2(CCN(S(C)(=O)=O)CC2)OC1=O	none
CCN1CCN(c2ccc(NC(=O)c3ccccc3Cl)c(C(=O)O)c2)CC1	none
O=C(Nc1ccc(Cl)cc1)N1CC=C(c2c[nH]c3ccccc23)CC1	none
O=C(Nc1ccc2c(c1)OCO2)Nc1ccc(F)c(-c2nnc(-c3ccccc3)o2)c1	none
Cc1cc(N2CCCC2)nc(N2CCN(S(=O)(=O)c3ccc(Br)cc3)CC2)n1	Choline anaer gr active
Cc1cccc(NC(=NCc2ccncc2)NC(=O)c2ccc3c(c2)OCO3)c1	Choline anaer gr active
CC/C=C\C/C=C\C/C=C\C/C=C\C/C=C\CCCCCC(=O)O	none
Cc1cc(=O)[nH]c(Nc2ccccc2F)n1	none
COc1ccc(OCC(O)Cn2c(C3CC(=O)N(c4ccccc4)C3)nc3ccccc32)cc1 (stereo unspecified)	none
COc1cccc(C(Nc2nc(C)cc(C)n2)c2c(NC(=O)c3ccccc3)sc3c2CCCC3)c1 (stereo unspecified)	none
CCOC(=O)c1ccccc1NC(=O)CSc1nccn1-c1ccccc1C	none
O=S(=O)(c1ccc(Br)cc1)N1CCN(c2ccc(N3CCCC3)nn2)CC1	none
CCN(CC)c1ccc(-n2c3c(cc(C(=O)NC(C)=O)c2=O)C(=O)CC(C)(C)C3)cc1	none
CCN(CC)S(=O)(=O)c1ccc2c(c1)N(CC(=O)Nc1ccc(C)c(C)c1)C(=O)CCS2	none
CC1CCN(c2ccc(NC(=O)c3ccccc3Cl)c(C(=O)O)c2)CC1	Choline anaer gr active
COc1ccccc1C1CC(=O)Nc2c1c(-c1ccccc1)nn2-c1ccccc1 (stereo unspecified)	none
Cc1cc(N2CCN(C)CC2)nc(N2CCN(S(=O)(=O)c3ccc(Br)cc3)CC2)n1	none
Cc1ccc(NC(=O)CSc2nc(-c3ccc(C(C)C)cc3)no2)cc1	none
Cc1ccc(S(=O)(=O)C=CC#N)cc1	none
O=C(CC1CC1)N1CCCN(Cc2noc(-c3ccccc3)n2)CC1	Choline anaer gr active
CC(C)(C)c1ccc(S(=O)(=O)/C=C/C#N)cc1	Choline anaer gr active
O=[N+]([O-])c1ccc2c(c1)S(=O)(=O)C=C2	Choline anaer gr active!
CN(C)c1ccc(NC(=O)c2ccccc2Cl)c(C(=O)O)c1	Choline anaer gr active
O=C1CC(c2cccc(OCc3ccccc3)c2)c2cnn(-c3nc4ccccc4s3)c2N1 (stereo unspecified)	none
CCCCCCCCCCC/C=C\C/C=C\CCCC(=O)O	Choline anaer gr active
COc1ccc(S(=O)(=O)N2CCCC2c2c(C)noc2C)cc1OC (stereo unspecified)	none
Cc1cc(C)c2c(c1)[C@H]1OCC[C@H]1C(c1ccc(O)c(Br)c1)N2 (stereo partly specified)	none
Cc1cccc(N2CCN(c3ccc(NC(=O)c4ccccc4Cl)c(C(=O)O)c3)CC2)c1C	none
Cc1cc(=O)n2[nH]c(CN(C(=O)C(C)C)c3ccc(F)cc3)nc2n1	none
O=C(c1coc(-c2ccccc2)n1)N1CCCN(Cc2noc(-c3ccccc3)n2)CC1	none
CNC(=O)c1ccc(-c2nc3cc(NS(=O)(=O)c4ccc(F)cc4F)ccc3n2C)cc1	none
COC(=O)c1cccc(NC(=NCc2ccncc2)NC(=O)c2ccc3c(c2)OCO3)c1	none
CC(C)c1ccc(-c2noc(SCC(=O)Nc3ccccc3Cl)n2)cc1	none
CC(C)n1cnc(S(=O)(=O)N2CCC(C(=O)Nc3ccc4c(c3)OCO4)CC2)c1	none
CN(C)c1ccc(NC(=O)c2ccc(Br)cc2)c(C(=O)O)c1	none
CC(C)(C)c1ccc(S(=O)(=O)Nc2ccc(-c3nnc(-c4ccccc4)o3)cc2)cc1	none
O=C(NCC1CCCO1)N1CCCn2nc(-c3cccc(Cl)c3)cc2C1 (stereo unspecified)	none
COc1cc(CN2CCCC2c2cc(C)on2)ccc1OCC(C)C (stereo unspecified)	none
O=C(CC1CCCC1)N1CCN(Cc2noc(-c3ccccc3)n2)CC1	none
O=c1c2cc(-c3ccc(F)cc3)nn2cnn1Cc1nc(-c2ccc(Br)cc2)no1	none
CC(C)c1ccc(-c2noc(SCC(=O)NCC3CCCO3)n2)cc1 (stereo unspecified)	Choline anaer gr active
COC(=O)[C@@H](N)CSC/C=C(\C)CC/C=C(\C)CCC=C(C)C	none
CCc1ccc(NC(=O)N2CC=C(c3c[nH]c4ccccc34)CC2)cc1	none
COc1ccc(N2CCN(C(=O)c3cc(S(=O)(=O)N4CCCC4)ccc3Cl)CC2)cc1	none
O=C(Nc1ccc(N2CCN(C3CCCCC3)CC2)cc1C(=O)O)c1ccccc1Cl	none
